The values that follow come from PubChem BioAssay (NCI).

Structures are written as SMILES. About 83,000 compounds went through this panel and 20% of them were active in at least one assay; those are over-represented in the sample as a whole.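 Testing used 96-well plates and a 48-hour single-concentration exposure. Example: -40 means 40% of the starting cells died.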 A number with no mark means an inactive call. Calls of active or inactive are those of the source. Rule for the calls: active = growth percent below 10; inactive = the rest.

Some test systems named below: SR leukemia; RPMI-8226 leukemia; OVCAR-8 ovarian; OVCAR-5 ovarian; OVCAR-4 ovarian; SK-OV-3 ovarian; IGROV1 ovarian; OVCAR-3 ovarian; HS 578T breast; NCI/ADR-RES ovarian.
What all share (assay): NCI-60 one-dose screen, 48 h (100 = growth as untreated, 0 = no growth, -100 = all killed)
Common to all, as to conditions: 10 µM unless noted

Turning to `COc1ccc(Nc2nc(N)nc3c2CCc2occc2-3)cc1`, the growth with SR leukemia was 85.8%; in the assay on RPMI-8226 leukemia, 101%; in the assay with OVCAR-8 ovarian it was 102%; in the assay on OVCAR-5 ovarian, 106%; in the assay with OVCAR-4 ovarian, 96.9%; in the assay on SK-OV-3 ovarian, 97.8%. Moreover, the growth was 102% in the assay with IGROV1 ovarian, 103% in the assay on OVCAR-3 ovarian, 105% with HS 578T breast and 96.2% in the assay with NCI/ADR-RES ovarian.
`CC(C)(C)CC(C)(C)Nc1c(-c2ccc3c(c2)OCO3)nc2cnccn12`: the growth with SR leukemia was 73.1%; in the assay on RPMI-8226 leukemia, 69.7%; in the assay on OVCAR-8 ovarian it was 95.1%; in the assay with OVCAR-5 ovarian it was 91.2%; with OVCAR-4 ovarian, 86.9%; with SK-OV-3 ovarian, 92%. For the same compound, the growth with IGROV1 ovarian is 72.1%; in the assay with OVCAR-3 ovarian, 92.5%; in the assay on HS 578T breast, 88.5%; in the assay with NCI/ADR-RES ovarian, 87.7%.
With `Cc1ccc(-c2c(Br)c(OC(=O)CO[C@@H]3C[C@H](C)CC[C@H]3C(C)C)c(-c3ccc(C)cc3C)c(Br)c2OC(=O)CO[C@H]2C[C@@H](C)CC[C@@H]2C(C)C)c(C)c1`, the growth is 104% with SR leukemia; 94.3% in the assay on RPMI-8226 leukemia; 89.6% in the assay with OVCAR-8 ovarian; 102% with OVCAR-5 ovarian; 106% with OVCAR-4 ovarian; 94.9% with SK-OV-3 ovarian. Also, the growth with IGROV1 ovarian is 108%; in the assay on OVCAR-3 ovarian, 110%; with HS 578T breast it was 98.9%; in the assay with NCI/ADR-RES ovarian it was 101%.
Turning to `Cc1ccccc1CNc1ccc(N2CCOCC2)cc1`, the growth in the assay on SR leukemia was 86.3%; in the assay with RPMI-8226 leukemia, 110%; in the assay with OVCAR-8 ovarian, 96.3%; in the assay on OVCAR-5 ovarian it was 103%; in the assay on OVCAR-4 ovarian it was 87.7%; in the assay on SK-OV-3 ovarian it was 131%. Moreover, the growth was 108% in the assay with IGROV1 ovarian, 101% in the assay with OVCAR-3 ovarian, 108% with HS 578T breast and 99.2% in the assay on NCI/ADR-RES ovarian.
In the case of `CC1=CC[C@@H]2CC[C@]3(C)[C@H](CC[C@@H]4[C@@]5(C)CCCNC(C)(C)[C@@H]5CC[C@]43C)[C@H]2[C@@H]1C`, the growth was 5.05% (active) in the assay on SR leukemia; -32.8% (active) in the assay on RPMI-8226 leukemia; -87.3% (active) in the assay on OVCAR-8 ovarian; 41.1% with OVCAR-5 ovarian; -41% (active) in the assay on OVCAR-4 ovarian; 103% in the assay with SK-OV-3 ovarian. In addition, the growth is 40.5% in the assay with IGROV1 ovarian, -28.9% (active) in the assay with OVCAR-3 ovarian, 92.9% in the assay on HS 578T breast and -45.1% (active) in the assay on NCI/ADR-RES ovarian.
Take `CCCCCCCCCCCCCCCC(=O)OC[C@@]1(O)C[C@@]23CC[C@@H]4C(C)(C)[C@H](O)CC[C@@]4(C)[C@@H]2CC[C@H]1C3`: the growth with SR leukemia is 98.2%; in the assay with RPMI-8226 leukemia it was 102%; in the assay on OVCAR-8 ovarian, 108%; in the assay with OVCAR-5 ovarian it was 106%; with OVCAR-4 ovarian, 113%; with SK-OV-3 ovarian it was 97.1%. In addition, the growth with IGROV1 ovarian is 117%; in the assay with OVCAR-3 ovarian, 107%; with HS 578T breast it was 100%; with NCI/ADR-RES ovarian it was 106%.
For the compound `c1ccc(N2N=C(c3cccc(Nc4ccncc4)c3)CC2c2ccc3c(c2)OCO3)cc1` (stereo not given), the growth with SR leukemia was 4.46% (active); with RPMI-8226 leukemia, 2.64% (active); with OVCAR-8 ovarian it was 21.7%; in the assay on OVCAR-5 ovarian it was 43.7%; with OVCAR-4 ovarian it was 33.6%; in the assay with SK-OV-3 ovarian it was 22.1%. Also, the growth with IGROV1 ovarian is 16%; in the assay with OVCAR-3 ovarian, 7.28% (active); in the assay on HS 578T breast, 23.8%; in the assay with NCI/ADR-RES ovarian it was -1.79% (active).
Consider `CC(Oc1ccc(C(=O)NS(=O)(=O)C(C)(C)C)cc1C(F)(F)F)c1ccc(Oc2ccccc2)cn1` (stereo not given), for which the growth in the assay with SR leukemia was 25.9%; in the assay on RPMI-8226 leukemia it was 94.8%; with OVCAR-8 ovarian, 75.2%; in the assay with OVCAR-5 ovarian, 101%; in the assay on OVCAR-4 ovarian it was 93.1%; in the assay on SK-OV-3 ovarian, 104%. Besides, the growth is 64.8% with IGROV1 ovarian, 8.07% (active) in the assay on OVCAR-3 ovarian, 60.4% in the assay with HS 578T breast and 83% in the assay on NCI/ADR-RES ovarian.
Turning to `Cc1ccc2nc3c(cc2c1)CSc1nnc(-c2ccc[nH]c2=S)n1N3`, the growth in the assay with SR leukemia was 83.3%; with RPMI-8226 leukemia, 99.5%; with OVCAR-8 ovarian, 100%; in the assay on OVCAR-5 ovarian, 99.5%; in the assay on OVCAR-4 ovarian, 109%; with SK-OV-3 ovarian, 88.8%. The growth in the assay with IGROV1 ovarian was 82.7%; in the assay with OVCAR-3 ovarian, 99.5%; with HS 578T breast, 96.3%; with NCI/ADR-RES ovarian, 93.4%.
With `CCCCCCC/C=C/[C@H]1O[C@]2(O)C(=O)C=C3C[C@@H](O[C@@H]4O[C@H](CO)[C@@H](O)C(O)[C@@H]4O)C[C@@H]3[C@H]2C=C1C` (stereo not given in full), the growth was -26.4% (active) with SR leukemia; -23.6% (active) with RPMI-8226 leukemia; -20.5% (active) in the assay with OVCAR-8 ovarian; 12% in the assay on OVCAR-5 ovarian; 29.6% in the assay with OVCAR-4 ovarian; 57.6% in the assay with SK-OV-3 ovarian. In addition, the growth with IGROV1 ovarian was -7.08% (active); with OVCAR-3 ovarian it was -75.4% (active); in the assay with HS 578T breast, 29.1%; in the assay on NCI/ADR-RES ovarian, -6.45% (active).
With `Clc1ccc(C2CC(c3cccc(Nc4ccncc4)c3)=NN2c2ccc(Cl)cc2)cc1` (stereo not given), the growth is 2.85% (active) with SR leukemia; 0.298% (active) in the assay with RPMI-8226 leukemia; -38.9% (active) with OVCAR-8 ovarian; 65.4% in the assay on OVCAR-5 ovarian; -14.5% (active) in the assay on OVCAR-4 ovarian; 83.7% with SK-OV-3 ovarian. Also, the growth was 7.44% (active) in the assay with IGROV1 ovarian, 31% in the assay on OVCAR-3 ovarian, 54% with HS 578T breast and 11.2% in the assay on NCI/ADR-RES ovarian.
With `Cc1cccc(C)c1-c1cc(Cc2ccc(Cl)cc2)c(=O)[nH]n1`, the growth is 4.66% (active) with SR leukemia; 52.2% in the assay with RPMI-8226 leukemia; 97.1% in the assay with OVCAR-8 ovarian; 96.5% in the assay on OVCAR-5 ovarian; 97.6% with OVCAR-4 ovarian; 103% in the assay on SK-OV-3 ovarian. For the same compound, the growth in the assay with IGROV1 ovarian is 77.6%; in the assay with OVCAR-3 ovarian, 103%; in the assay with HS 578T breast it was 94%; in the assay on NCI/ADR-RES ovarian, 96.1%.
Turning to `c1cnc2nc3c(cc2c1)oc1ccccc13`, the growth in the assay with SR leukemia was 80.7%; in the assay on RPMI-8226 leukemia, 94.1%; with OVCAR-8 ovarian, 100%; in the assay on OVCAR-5 ovarian, 105%; with OVCAR-4 ovarian, 103%; in the assay on SK-OV-3 ovarian it was 121%. In addition, the growth in the assay with IGROV1 ovarian was 97.2%; in the assay on OVCAR-3 ovarian, 115%; in the assay on HS 578T breast it was 102%; in the assay with NCI/ADR-RES ovarian, 100%.
For `Cc1ccc(C2CC(c3cccc(Nc4ccncc4)c3)=NN2c2ccc(Cl)cc2)cc1` (stereo not given), the growth is -12.4% (active) with SR leukemia; -46% (active) with RPMI-8226 leukemia; -35% (active) with OVCAR-8 ovarian; -100% (active) with OVCAR-5 ovarian; -83.2% (active) in the assay on OVCAR-4 ovarian; -92.3% (active) in the assay on SK-OV-3 ovarian. In addition, the growth with IGROV1 ovarian is -92.7% (active); in the assay on OVCAR-3 ovarian, -91.1% (active); in the assay on HS 578T breast it was -55.9% (active); with NCI/ADR-RES ovarian, -63% (active).
